Hits are enriched below; roughly 28% of the tested compounds scored in any of these assays.
CD11b adhes enh: increases human CD11b/CD18 adhesion to fibrinogen; P05107+P11215; K562 CD11b/CD18 adhesion to fibrinogen, ATPlite luminescence; activation, % at 10 µM; 93,000 tested, 0.07% active; AID 1499;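 active = 10 µM primary screen giving 50% or more activity, confirmed by 40% or more on retest at that dose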
Target sequence (P05107 whole entry, looked up, other chains not shown): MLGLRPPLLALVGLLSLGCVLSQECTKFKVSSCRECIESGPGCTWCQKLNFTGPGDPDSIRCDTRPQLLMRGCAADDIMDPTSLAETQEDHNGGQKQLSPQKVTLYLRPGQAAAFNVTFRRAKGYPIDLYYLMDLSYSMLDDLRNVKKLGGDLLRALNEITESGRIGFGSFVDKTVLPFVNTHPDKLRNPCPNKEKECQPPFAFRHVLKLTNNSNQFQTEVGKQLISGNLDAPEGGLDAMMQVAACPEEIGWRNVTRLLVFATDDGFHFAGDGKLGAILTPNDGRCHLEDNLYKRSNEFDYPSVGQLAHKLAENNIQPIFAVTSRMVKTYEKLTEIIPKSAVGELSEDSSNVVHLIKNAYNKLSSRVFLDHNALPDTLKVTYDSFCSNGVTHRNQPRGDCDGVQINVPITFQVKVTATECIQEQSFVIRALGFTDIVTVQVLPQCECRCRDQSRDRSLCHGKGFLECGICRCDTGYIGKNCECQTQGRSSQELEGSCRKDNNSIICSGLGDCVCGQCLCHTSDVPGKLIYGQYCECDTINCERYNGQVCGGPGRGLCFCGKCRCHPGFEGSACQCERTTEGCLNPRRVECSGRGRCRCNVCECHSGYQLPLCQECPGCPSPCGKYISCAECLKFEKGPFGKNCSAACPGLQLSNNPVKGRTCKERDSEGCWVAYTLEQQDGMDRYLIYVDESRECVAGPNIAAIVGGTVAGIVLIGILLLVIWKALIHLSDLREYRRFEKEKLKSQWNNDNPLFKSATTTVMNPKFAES
CYP2C9 inhib: human CYP2C9 inhibition | CYP2C9 Supersomes, luciferin-H conversion, luminescence | inhibition, % at 5 µM | 96,000 tested, 20% active | AID 777;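 active = blocking of liver enzyme CYP2C9 beyond about 50% at 5 µM, limit read from the data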
CYP2C19 inhib: human CYP2C19 inhibition; P33261; CYP2C19 Supersomes, luciferin-H EGE luminescence, 30 min; AID 778; 96,000 tested, 21% active; inhibition, % at 5 µM;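 active = CYP2C19 inhibition above a set limit at 5 µM in the primary screen, cut at about 50% in these data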
CYP2C19 activ: increases human CYP2C19 enzyme activity. P33261. recombinant CYP2C19, luciferin-H EGE luminescence; stronger effect = higher value; 0 = fully inhibited enzyme, 1 = untreated enzyme. activation factor at 5 µM. 96,000 tested, under 10 active;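 active = activation factor of at least 2 at 5 µM in the primary screen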
CYP2C9 activ: increases human cytochrome P450 2C9 activity; activation factor at 5 µM; recombinant CYP2C9, luciferin-H conversion, luminescence; stronger effect = higher value; factor 1 = untreated enzyme, 0 = blocked; P11712; 96,000 tested, 1.4% active;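 active = activation factor of 2 or more for CYP2C9 at a 5 µM dose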
CD11b adhes inh: CD11b/CD18-fibrinogen binding inhibition; P05107+P11215; K562 CD11b/CD18 adhesion to fibrinogen, ATPlite luminescence; Mn2+ added to activate the integrin; inhibition, % at 10 µM; 93,000 tested, 0.54% active;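 active = primary inhibition of 50% or more at 10 µM, then 40% or more on retest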
Numbers stand for hits.

Results for CCn1cc(C(=O)NCc2ccccc2)c(=O)c2cc(F)c(N3CCN(C(=O)c4ccco4)CC3)cc21 ?
CD11b adhes enh: inactive; CYP2C9 inhib: 64; CYP2C19 inhib: 53; CYP2C19 activ: inactive; CYP2C9 activ: inactive; CD11b adhes inh: inactive

What do the screens show for `Cc1nc(CN2CCN(C(=O)c3ccc(Br)cc3)CC2)cs1`?
CD11b adhes enh: inactive; CYP2C9 inhib: inactive; CYP2C19 inhib: inactive; CYP2C19 activ: inactive; CYP2C9 activ: inactive; CD11b adhes inh: inactive

Results for COc1ccc(/C=C/C(=O)c2ccccc2)cc1COc1ccc(F)cc1 ?
CYP2C9 inhib: 65; CYP2C19 inhib: inactive; CYP2C19 activ: inactive; CYP2C9 activ: inactive

Results for Cc1ccc(S(=O)(=O)N(CC(O)CN2CCOCC2)c2cc(Cl)ccc2Cl)cc1 (stereo unspecified) ?
CD11b adhes enh: inactive; CYP2C9 inhib: inactive; CYP2C19 inhib: 54; CYP2C19 activ: inactive; CYP2C9 activ: inactive; CD11b adhes inh: inactive

How did CCOC(=O)C1CCN(C(C(=O)NC2CCCC2)c2ccc(C)cc2)CC1 (stereo unspecified) do in these assays?
CD11b adhes enh: inactive; CYP2C9 inhib: inactive; CYP2C19 inhib: inactive; CYP2C19 activ: inactive; CYP2C9 activ: inactive; CD11b adhes inh: inactive

How did CCS(=O)(=O)NCCc1csc(-c2ccccc2)n1 do in these assays?
CD11b adhes enh: inactive; CYP2C9 inhib: inactive; CYP2C19 inhib: 73; CYP2C19 activ: inactive; CYP2C9 activ: inactive; CD11b adhes inh: inactive

What do the screens show for `O=C(c1ccccc1)C1CCc2occc2C1=O` (stereo unspecified)?
CD11b adhes enh: inactive; CYP2C9 inhib: inactive; CYP2C19 inhib: inactive; CYP2C19 activ: inactive; CYP2C9 activ: inactive; CD11b adhes inh: inactive

How did COc1ccccc1CNC(=O)CN(c1ccc(C)cc1)S(=O)(=O)c1c(C)n[nH]c1C do in these assays?
CD11b adhes enh: inactive; CYP2C9 inhib: 67.3; CYP2C19 inhib: 67.2; CYP2C19 activ: inactive; CYP2C9 activ: inactive; CD11b adhes inh: inactive

How did Cc1ccc2nc(NC(=O)CSc3nc4ccccc4o3)sc2c1 do in these assays?
CD11b adhes enh: inactive; CYP2C9 inhib: 55; CYP2C19 inhib: inactive; CYP2C19 activ: inactive; CYP2C9 activ: inactive; CD11b adhes inh: inactive

What do the screens show for `COc1ccc(C)cc1Cn1c(S(C)(=O)=O)nc2ccccc21`?
CD11b adhes enh: inactive; CYP2C9 inhib: 62; CYP2C19 inhib: 98; CYP2C19 activ: inactive; CYP2C9 activ: inactive; CD11b adhes inh: inactive

How did O=C(CCCn1c(=S)[nH]c2cc3c(cc2c1=O)OCO3)N1CCc2ccccc2C1 do in these assays?
CYP2C9 inhib: 57; CYP2C19 inhib: inactive; CYP2C19 activ: inactive; CYP2C9 activ: inactive

How did COc1ccc(NC(=O)CSc2nnc(-c3ccccn3)n2Cc2ccco2)cc1OC do in these assays?
CYP2C9 inhib: inactive; CYP2C19 inhib: inactive; CYP2C19 activ: inactive; CYP2C9 activ: inactive

What do the screens show for `O=C(c1ccccc1)c1ccc2nc[nH]c2c1`?
CD11b adhes enh: inactive; CYP2C9 inhib: inactive; CYP2C19 inhib: 57.1; CYP2C19 activ: inactive; CYP2C9 activ: inactive; CD11b adhes inh: inactive

Results for Cc1nc(NCc2ccco2)c2c(C)c(C)sc2n1 ?
CD11b adhes enh: inactive; CYP2C9 inhib: 82; CYP2C19 inhib: 77; CYP2C19 activ: inactive; CYP2C9 activ: inactive; CD11b adhes inh: 83

Results for COc1ccc(CNc2oc(COc3ccc(Cl)cc3)nc2C#N)cc1 ?
CD11b adhes enh: inactive; CYP2C9 inhib: inactive; CYP2C19 inhib: inactive; CYP2C19 activ: inactive; CYP2C9 activ: inactive; CD11b adhes inh: inactive

What do the screens show for `Clc1ccc(Cc2noc(-c3cccs3)n2)cc1`?
CD11b adhes enh: inactive; CYP2C9 inhib: inactive; CYP2C19 inhib: inactive; CYP2C19 activ: inactive; CYP2C9 activ: inactive; CD11b adhes inh: inactive

What do the screens show for `CCOc1ccc(-c2nc(C)c(C(C)=O)n2O)cc1`?
CD11b adhes enh: inactive; CYP2C9 inhib: inactive; CYP2C19 inhib: inactive; CYP2C19 activ: inactive; CYP2C9 activ: inactive; CD11b adhes inh: inactive

What do the screens show for `CCOC(=O)c1c2n(c3ccc(OC(C)=O)cc13)CCC2`?
CD11b adhes enh: inactive; CYP2C9 inhib: inactive; CYP2C19 inhib: inactive; CYP2C19 activ: inactive; CYP2C9 activ: inactive; CD11b adhes inh: inactive

How did CCOC(=O)N1CCN(C(=O)c2ccc3c(=O)n(CCc4ccccc4)c(=S)[nH]c3c2)CC1 do in these assays?
CYP2C9 inhib: 71; CYP2C19 inhib: 72; CYP2C19 activ: inactive; CYP2C9 activ: inactive

What do the screens show for `O=C(NCc1ccc(F)cc1)C1C2C=CC3(CN(Cc4cccnc4)C(=O)C13)O2` (stereo unspecified)?
CD11b adhes enh: inactive; CYP2C9 inhib: inactive; CYP2C19 inhib: inactive; CYP2C19 activ: inactive; CYP2C9 activ: inactive; CD11b adhes inh: inactive

What do the screens show for `CCN1CCN(C(=O)c2cn(CCOC)c(=O)c3c2c2ccccc2n3C)CC1`?
CD11b adhes enh: inactive; CYP2C9 inhib: inactive; CYP2C19 inhib: inactive; CYP2C19 activ: inactive; CYP2C9 activ: inactive; CD11b adhes inh: inactive

How did CCOc1ccc(CCN2C(=O)CCC2(C)C(=O)NC(C)CC)cc1OCC (stereo unspecified) do in these assays?
CD11b adhes enh: inactive; CYP2C9 inhib: inactive; CYP2C19 inhib: inactive; CYP2C19 activ: inactive; CYP2C9 activ: inactive; CD11b adhes inh: inactive

What do the screens show for `Cc1c(C)n(C(=O)CN2CCC(C(N)=O)CC2)c2ccccc12`?
CD11b adhes enh: inactive; CYP2C9 inhib: inactive; CYP2C19 inhib: inactive; CYP2C19 activ: inactive; CYP2C9 activ: inactive; CD11b adhes inh: inactive

What do the screens show for `COc1ccc(CCn2c(-c3cc([N+](=O)[O-])cc([N+](=O)[O-])c3)nc3nc4ccccc4nc32)cc1OC`?
CD11b adhes enh: inactive; CD11b adhes inh: inactive

What do the screens show for `COc1cccc(C2=NOC(C(=O)Nc3cccc(C(C)=O)c3)C2)c1` (stereo unspecified)?
CD11b adhes enh: inactive; CYP2C9 inhib: inactive; CYP2C19 inhib: inactive; CYP2C19 activ: inactive; CYP2C9 activ: inactive; CD11b adhes inh: inactive

Results for CCOC(=O)C1=NN(C(C)=O)C2(CC(=O)N(c3cccc(C)c3)C2=O)C1 (stereo unspecified) ?
CD11b adhes enh: inactive; CD11b adhes inh: inactive

How did COC(=O)C1=CNC=C(C(=O)OC)C1c1ccccc1Cl do in these assays?
CD11b adhes enh: inactive; CYP2C9 inhib: 70; CYP2C19 inhib: 84; CYP2C19 activ: inactive; CYP2C9 activ: inactive; CD11b adhes inh: inactive

How did COc1ccc(CNS(=O)(=O)c2ccc(S(=O)(=O)N3CCCCC3)cc2)cc1 do in these assays?
CD11b adhes enh: inactive; CYP2C9 inhib: inactive; CYP2C19 inhib: inactive; CYP2C19 activ: inactive; CYP2C9 activ: inactive; CD11b adhes inh: inactive

What do the screens show for `c1ccc(OCCCCn2cnc3ccccc32)cc1`?
CD11b adhes enh: inactive; CYP2C9 inhib: inactive; CYP2C19 inhib: 60; CYP2C19 activ: inactive; CYP2C9 activ: inactive; CD11b adhes inh: 63

How did COCCn1nnnc1CN(Cc1ccco1)Cc1cc2cc3c(cc2[nH]c1=O)OCO3 do in these assays?
CYP2C9 inhib: inactive; CYP2C19 inhib: inactive; CYP2C19 activ: inactive; CYP2C9 activ: inactive

Results for CCC(Sc1nc2c(c(=O)n1CC)SC(C)C2)C(=O)OC (stereo unspecified) ?
CD11b adhes enh: inactive; CYP2C9 inhib: 56; CYP2C19 inhib: inactive; CYP2C19 activ: inactive; CYP2C9 activ: inactive; CD11b adhes inh: inactive
